Reference: PubChem BioAssay (Tox21)
Several values for one entry are separate records, joined by “and”; a condition that tells them apart may be missing. Identical values can stand only once. Inconclusive results are not listed. A call without a number means that no potency is given here. More than one record can exist for a structure, and the calls need not agree. Activity calls are given as the source filed them. Unless noted, calls follow the shape of the dose curve; as a rule, active = well fitted curve in the direction sought with a large enough effect in the repeat runs; inconclusive = weak or mixed curves; inactive = no such curve, though single readings can be large; an effect the other way counts as inactive or inconclusive.

What was measured:
[1] = qHTS assay to identify small molecule antagonists of the sonic hedgehog signaling (Shh) pathway (AID 1259369; calls by dose curve; also: nearly all actives have a fitted effect of over 45% in size; also: potency is read from the fitted curve at half-maximal effect)
In short: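 Screening used 3T3Gli1-Luc cells at 2,000 per well, compounds delivered in DMSO, and conditioned medium as agonist stimulus; plates incubated 24hr at 37 C and 5% CO2 before a 30min luciferase step.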

[2] = qHTS assay to identify small molecule agonists of the androgen receptor (AR) signaling pathway in the presence of an antagonist - cell viability counter screen (AID 1259379);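 also: MDA-kb2 human breast cancer cells carrying an MMTV luciferase reporter; series mostly up to about 92 µM; nearly all actives have a fitted effect of over 25% in size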
In short: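 In MDA-kb2 cells (human breast carcinoma, MMTV-luciferase), compounds at 15 concentrations plus 3.0uM nilutamide; 16 hr, 37C, 0% CO2; CellTiter-Fluor fluorescence read for viability.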

[3] = qHTS assay to identify small molecule agonists of the estrogen receptor beta (ER-beta) signaling pathway - cell viability counter screen (AID 1259380); also: nearly all actives have a fitted effect of over 30% in size; also: potency is read from the fitted curve at half-maximal effect
In short: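 Viability of ER-beta-UAS-bla HEK293T cells was determined by CellTiter-Glo luminescence following 16 hr treatment with test compounds at 37C.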

[4] = biological target: Androgen receptor (Homo sapiens) (UniProt P10275); assay: qHTS assay to identify small molecule agonists of the androgen receptor (AR) signaling pathway in the presence of an antagonist (AID 1259381; calls by dose curve; also: nearly all actives have a fitted effect of over 15% in size)
In short: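 Here, 15-concentration compound series were pin-transferred onto MDA-kb2 MMTV-luciferase cells already dosed with nilutamide (3.0uM final). After 16hr at 37C, ONE-Glo was added and luminescence read 30min later at room temperature.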

[5] = qHTS assay to identify small molecule antagonists of the estrogen receptor beta (ER-beta) signaling pathway - cell viability counter screen (AID 1259382); also: nearly all actives have a fitted effect of over 55% in size; also: potency is read from the fitted curve at half-maximal effect
In short: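 Tox21 10K library tested in qHTS format on ER-beta-bla HEK293T cells stimulated with 1nM E2; 16 hr treatment at 37C. Same-well CellTiter-Glo luminescence served as the cell viability measure.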

[6] = biological target: Estrogen receptor (Homo sapiens) (UniProt P03372); assay: qHTS assay to identify small molecule agonists of the estrogen receptor alpha (ER-alpha) signaling pathway in the presence of an antagonist (AID 1259383; calls by dose curve; also: top concentration of the series differs between compounds; nearly all actives have a fitted effect of over 15% in size)
In short: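 In VM7Luc4E2 cells, 4,000 per well, compounds at 15 concentrations were co-incubated 22hr at 37C with 10.0nM final ICI-182,780. Luminescence from the stably transfected 4×ERE-luciferase reporter was recorded 30min after ONE-Glo addition.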

[7] = qHTS assay to identify small molecule agonists or antagonists of the thyroid stimulating hormone receptor (TSHR) signaling pathway - wild type cell line counter screen (AID 1259384; calls by dose curve)
In short: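 Wild-type HEK293 cells were plated 18 h at 37 C/5% CO2, pin-dosed with compound plus Ro20-1724 medium, held 30 min at room temperature, then given cAMP-d2 and anti-cAMP-cryptate; fluorescence was read after 1 h. Fifteen concentrations, triplicate.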

[8] = biological target: Thyrotropin receptor (Homo sapiens) (UniProt P16473); assay: qHTS assay to identify small molecule antagonists of the thyroid stimulating hormone receptor (TSHR) signaling pathway (AID 1259385; calls by dose curve; also: nearly all actives have a fitted effect of over 20% in size)
In short: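 TSHR-HEK293 cells were plated and held 18 h at 37C/5% CO2, then given compound plus Ro20-1724 and stimulated with TSH at 1.5 ng/mL final. After 30 min at room temperature, cAMP was detected with cAMP-d2/anti-cAMP-cryptate (1 h) by fluorescence.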

[9] = qHTS assay to identify small molecule agonists of the estrogen receptor alpha (ER-alpha) signaling pathway in the presence of an antagonist - cell viability counter screen (AID 1259386);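 also: series mostly up to about 92 µM; cells exposed to compounds for 22 h at 37 °C before the viability read; nearly all actives have a fitted effect of over 30% in size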
In short: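 Fluorescent CellTiter-Fluor viability signal from VM7Luc4E2 cells, with the reagent added during the final hour of a 22hr compound exposure at 37C in the presence of 10.0nM ICI-182,780.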

[10] = qHTS assay to identify small molecule antagonists of the progesterone receptor (PR) signaling pathway - cell viability counter screen (AID 1346798); also: series mostly up to about 92 µM; nearly all actives have a fitted effect of over 50% in size
In short: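 Counter screen for cytotoxicity: viability of PR-UAS-bla HEK293T cells was measured with CellTiter-Glo luminescence following 16 hr compound exposure in the presence of R5020.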

[11] = qHTS assay to identify small molecule agonists of the progesterone receptor (PR) signaling pathway - cell viability counter screen (AID 1346799; calls by dose curve; also: nearly all actives have a fitted effect of over 45% in size; also: potency is read from the fitted curve at half-maximal effect)
In short: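 Cells (PR-UAS-bla HEK293T) are plated at 3,000/well in 2% charcoal-stripped FBS medium, rested 6 hr, dosed and incubated 16 hr at 37C. CellTiter-Glo is then added and luminescence measured after 30 min at room temperature.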

[12] = qHTS assay to identify small molecule antagonists of the TGF-beta/Smad signaling pathway - cell viability counter screen (AID 1346824); also: nearly all actives have a fitted effect of over 50% in size
In short: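 SBE-bla HEK 293T cells were plated overnight at 37 C, then given compounds in DMSO plus TGF-beta1 (added as 0.25 ng/mL solution) for 5 hr. After the bla read, CellTiter-Glo was added to the same wells and luminescence read after 30 min at room temperature.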

[13] = qHTS assay to identify small molecule agonists of the TGF-beta/Smad signaling pathway - cell viability counter screen (AID 1346829); also: top concentration of the series differs between compounds; nearly all actives have a fitted effect of over 45% in size
In short: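 After overnight seating at 37 C and 5% CO2, reporter cells got compounds for 5 hr and FRET substrate for 2 hr; cell viability then came from CellTiter-Glo luminescence.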

[14] = qHTS assay to identify small molecule agonists of the TGF-beta/Smad signaling pathway (AID 1346859; active = well fitted activation curve with a large enough effect in the signal ratio in the repeat runs, not every such curve was filed as active; the % refers to the signal ratio; also: potency is read from the fitted curve at half-maximal effect; as to activation: series mostly up to about 77 µM)
In short: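 Reporter line: HEK 293T with stably integrated SBE-controlled beta-lactamase. Compound exposure lasts 5 hr at 37 C and 5% CO2; substrate loading follows for 2 hr at room temperature, with emission read at 460 and 530 nm.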

[15] = biological target: Progesterone receptor (Homo sapiens) (UniProt P06401); assay: qHTS assay to identify small molecule agonists of the progesterone receptor (PR) signaling pathway (AID 1346784; calls by dose curve; also: nearly all actives have a fitted effect of over 30% in size)
In short: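 Cells (PR-UAS-bla HEK 293T, GripTite) were plated in assay medium containing 2% charcoal-stripped FBS and incubated 6 hr. Test compounds in DMSO were added for 16 hr at 37C. FRET substrate was then loaded for 2 hr at room temperature before fluorescence reading.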

[16] = biological target: Progesterone receptor (Homo sapiens) (UniProt P06401); assay: qHTS assay to identify small molecule antagonists of the progesterone receptor (PR) signaling pathway (AID 1346795; active = well fitted inhibition curve with a large enough effect in the signal ratio in the repeat runs, not every such curve was filed as active; the % refers to the signal ratio; also: potency is read from the fitted curve at half-maximal effect)
In short: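 Antagonist mode: compounds tested against 1 nM (final) promegestone stimulation in HEK293T cells expressing PR-UAS-bla reporter, 16 hr at 37C, 5% CO2; beta-lactamase activity detected via B/G FRET substrate after 2 hr at room temperature.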

[17] = biological target: Thyrotropin-releasing hormone receptor (Homo sapiens) (UniProt P34981); assay: qHTS assay to identify small molecule agonists of the thyrotropin-releasing hormone receptor (TRHR) signaling pathway (AID 1346891; calls by dose curve; also: series mostly up to about 58 µM)
In short: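 Cells: TRHR-Hek293, seeded and incubated 18 h. Dye loading: 2 h at 37 °C. Compound added from DMSO stock by pin tool. Read-out: kinetic calcium fluorescence over 3 min.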

[18] = biological target: Estrogen receptor beta (Homo sapiens) (UniProt Q92731); assay: qHTS assay to identify small molecule agonists of the estrogen receptor beta (ER-beta) signaling pathway (AID 1259377; active = well fitted activation curve with a large enough effect in the signal ratio in the repeat runs, not every such curve was filed as active; the % refers to the signal ratio)
In short: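 Agonist mode cell assay in GripTite HEK293T cells expressing an ER-beta fusion that drives beta-lactamase from an Upstream Activator Sequence; 16 hr compound exposure at 37C, then 2 h LiveBLAzer B/G FRET substrate at room temperature, fluorescence read-out.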

[19] = biological target: Estrogen receptor beta (Homo sapiens) (UniProt Q92731); assay: qHTS assay to identify small molecule antagonists of the estrogen receptor beta (ER-beta) signaling pathway (AID 1259378; active = well fitted inhibition curve with a large enough effect in the signal ratio in the repeat runs, not every such curve was filed as active; the % refers to the signal ratio; also: potency is read from the fitted curve at half-maximal effect)
In short: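 ER-beta-UAS-bla HEK293T (GripTite) cells in 2% charcoal-stripped FBS medium were preincubated 6 hr at 37C, dosed with compound, then stimulated with 1 nM E2 (final) for 16 hr; beta-lactamase reporter read by B/G FRET fluorescence after 2 hr substrate loading.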

[20] = biological target: Thyrotropin-releasing hormone receptor (Homo sapiens) (UniProt P34981); assay: qHTS assay to identify small molecule antagonists of the thyrotropin-releasing hormone receptor (TRHR) signaling pathway (AID 1346877; active = well fitted inhibition curve with a large enough effect in the repeat runs, not every such curve was filed as active; also: series mostly up to about 51 µM)
In short: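 In this cell-based calcium flux format, HEK293 cells expressing TRHR received test compound for 5 min before the agonist TRH (1 nM final). Dye loading lasted 2 h at 37 °C.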

Chain of Progesterone receptor (Homo sapiens) (P06401 whole entry, looked up): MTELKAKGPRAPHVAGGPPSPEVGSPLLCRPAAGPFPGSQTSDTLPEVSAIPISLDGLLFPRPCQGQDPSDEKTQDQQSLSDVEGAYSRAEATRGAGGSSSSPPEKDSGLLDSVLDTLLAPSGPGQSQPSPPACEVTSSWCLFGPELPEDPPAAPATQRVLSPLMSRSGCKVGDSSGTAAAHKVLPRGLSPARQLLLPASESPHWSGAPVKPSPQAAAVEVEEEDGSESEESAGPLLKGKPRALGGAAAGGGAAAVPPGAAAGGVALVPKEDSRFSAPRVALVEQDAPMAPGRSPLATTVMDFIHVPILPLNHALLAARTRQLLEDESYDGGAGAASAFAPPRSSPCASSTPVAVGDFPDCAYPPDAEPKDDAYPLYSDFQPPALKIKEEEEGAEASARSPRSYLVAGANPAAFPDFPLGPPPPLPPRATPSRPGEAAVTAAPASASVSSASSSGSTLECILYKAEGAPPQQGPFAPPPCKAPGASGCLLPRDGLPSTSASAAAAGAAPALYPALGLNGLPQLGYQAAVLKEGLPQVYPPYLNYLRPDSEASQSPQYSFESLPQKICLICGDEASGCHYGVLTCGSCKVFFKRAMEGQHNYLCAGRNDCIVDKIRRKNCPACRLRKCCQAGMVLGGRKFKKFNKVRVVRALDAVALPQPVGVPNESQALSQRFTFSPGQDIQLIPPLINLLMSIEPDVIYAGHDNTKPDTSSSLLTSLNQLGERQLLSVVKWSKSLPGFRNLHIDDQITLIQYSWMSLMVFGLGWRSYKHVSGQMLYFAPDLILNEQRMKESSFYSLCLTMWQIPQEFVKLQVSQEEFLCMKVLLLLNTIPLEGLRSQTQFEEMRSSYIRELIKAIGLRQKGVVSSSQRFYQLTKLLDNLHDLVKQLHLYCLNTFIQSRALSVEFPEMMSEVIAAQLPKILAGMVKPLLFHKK
Chain of Estrogen receptor (Homo sapiens) (P03372 whole entry, looked up): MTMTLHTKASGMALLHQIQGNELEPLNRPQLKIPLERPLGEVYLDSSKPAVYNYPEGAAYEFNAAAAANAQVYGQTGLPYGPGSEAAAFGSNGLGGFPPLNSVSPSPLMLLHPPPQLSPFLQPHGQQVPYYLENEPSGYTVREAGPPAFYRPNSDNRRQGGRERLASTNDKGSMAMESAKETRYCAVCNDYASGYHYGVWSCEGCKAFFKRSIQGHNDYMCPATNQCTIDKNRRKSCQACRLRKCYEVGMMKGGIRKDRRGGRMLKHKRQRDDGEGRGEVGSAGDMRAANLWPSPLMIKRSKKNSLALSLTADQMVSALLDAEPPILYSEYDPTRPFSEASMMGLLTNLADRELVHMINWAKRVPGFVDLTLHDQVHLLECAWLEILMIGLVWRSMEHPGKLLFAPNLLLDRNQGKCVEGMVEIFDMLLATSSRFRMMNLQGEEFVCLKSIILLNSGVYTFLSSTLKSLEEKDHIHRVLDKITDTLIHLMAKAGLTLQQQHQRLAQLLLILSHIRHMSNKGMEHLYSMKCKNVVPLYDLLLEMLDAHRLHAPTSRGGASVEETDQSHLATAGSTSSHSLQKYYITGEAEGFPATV
Chain of Estrogen receptor beta (Homo sapiens) (Q92731 whole entry, looked up, the tested form may be a part): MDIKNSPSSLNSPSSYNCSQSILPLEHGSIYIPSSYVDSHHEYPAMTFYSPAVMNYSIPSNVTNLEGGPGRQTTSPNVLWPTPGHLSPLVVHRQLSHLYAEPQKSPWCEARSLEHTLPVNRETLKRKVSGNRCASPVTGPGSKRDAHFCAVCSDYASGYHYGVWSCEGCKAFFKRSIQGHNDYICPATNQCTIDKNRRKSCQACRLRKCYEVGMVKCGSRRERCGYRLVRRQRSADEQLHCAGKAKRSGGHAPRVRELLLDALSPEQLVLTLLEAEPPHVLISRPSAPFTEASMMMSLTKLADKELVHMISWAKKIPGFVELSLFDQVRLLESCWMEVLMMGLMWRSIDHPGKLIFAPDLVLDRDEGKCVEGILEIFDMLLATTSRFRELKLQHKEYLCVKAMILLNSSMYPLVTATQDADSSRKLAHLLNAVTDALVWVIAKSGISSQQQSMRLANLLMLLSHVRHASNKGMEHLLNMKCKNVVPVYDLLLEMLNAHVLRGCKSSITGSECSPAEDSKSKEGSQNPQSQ
Chain of Androgen receptor (Homo sapiens) (P10275 whole entry, looked up): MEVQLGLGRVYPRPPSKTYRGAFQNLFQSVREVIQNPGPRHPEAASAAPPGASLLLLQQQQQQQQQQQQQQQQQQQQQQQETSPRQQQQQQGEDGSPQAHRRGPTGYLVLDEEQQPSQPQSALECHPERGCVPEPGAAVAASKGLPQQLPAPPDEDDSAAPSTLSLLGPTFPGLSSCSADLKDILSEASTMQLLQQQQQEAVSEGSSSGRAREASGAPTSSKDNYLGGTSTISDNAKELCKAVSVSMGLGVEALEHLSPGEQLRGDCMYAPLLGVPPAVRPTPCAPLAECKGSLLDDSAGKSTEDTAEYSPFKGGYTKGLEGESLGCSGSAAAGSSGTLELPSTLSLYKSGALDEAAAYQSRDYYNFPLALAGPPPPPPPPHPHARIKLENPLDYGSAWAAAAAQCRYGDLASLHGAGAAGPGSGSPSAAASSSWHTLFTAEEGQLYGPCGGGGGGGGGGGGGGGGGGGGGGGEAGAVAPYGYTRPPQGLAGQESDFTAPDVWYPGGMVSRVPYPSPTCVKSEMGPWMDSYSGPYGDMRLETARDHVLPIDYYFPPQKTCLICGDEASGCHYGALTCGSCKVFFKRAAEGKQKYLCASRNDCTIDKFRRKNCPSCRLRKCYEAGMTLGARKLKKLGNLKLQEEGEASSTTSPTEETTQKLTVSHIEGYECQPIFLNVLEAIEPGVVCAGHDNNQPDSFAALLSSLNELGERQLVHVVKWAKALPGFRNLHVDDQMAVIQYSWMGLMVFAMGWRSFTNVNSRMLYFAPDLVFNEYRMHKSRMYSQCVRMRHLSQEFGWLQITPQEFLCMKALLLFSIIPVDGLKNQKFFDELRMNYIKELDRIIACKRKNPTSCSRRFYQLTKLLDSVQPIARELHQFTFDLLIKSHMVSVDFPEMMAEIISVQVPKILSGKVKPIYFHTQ
Chain of Thyrotropin-releasing hormone receptor (Homo sapiens) (P34981 whole entry, looked up): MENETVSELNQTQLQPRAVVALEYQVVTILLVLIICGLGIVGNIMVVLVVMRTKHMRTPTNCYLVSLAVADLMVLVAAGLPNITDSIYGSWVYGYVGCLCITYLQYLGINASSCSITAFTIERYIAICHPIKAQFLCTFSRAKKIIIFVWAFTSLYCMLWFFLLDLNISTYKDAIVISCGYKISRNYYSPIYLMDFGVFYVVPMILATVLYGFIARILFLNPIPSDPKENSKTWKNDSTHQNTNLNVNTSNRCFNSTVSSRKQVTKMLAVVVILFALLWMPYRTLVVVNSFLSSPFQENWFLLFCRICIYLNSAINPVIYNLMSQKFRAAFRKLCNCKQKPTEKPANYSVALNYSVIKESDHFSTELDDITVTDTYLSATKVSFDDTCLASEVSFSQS
Chain of Thyrotropin receptor (Homo sapiens) (P16473 whole entry, looked up): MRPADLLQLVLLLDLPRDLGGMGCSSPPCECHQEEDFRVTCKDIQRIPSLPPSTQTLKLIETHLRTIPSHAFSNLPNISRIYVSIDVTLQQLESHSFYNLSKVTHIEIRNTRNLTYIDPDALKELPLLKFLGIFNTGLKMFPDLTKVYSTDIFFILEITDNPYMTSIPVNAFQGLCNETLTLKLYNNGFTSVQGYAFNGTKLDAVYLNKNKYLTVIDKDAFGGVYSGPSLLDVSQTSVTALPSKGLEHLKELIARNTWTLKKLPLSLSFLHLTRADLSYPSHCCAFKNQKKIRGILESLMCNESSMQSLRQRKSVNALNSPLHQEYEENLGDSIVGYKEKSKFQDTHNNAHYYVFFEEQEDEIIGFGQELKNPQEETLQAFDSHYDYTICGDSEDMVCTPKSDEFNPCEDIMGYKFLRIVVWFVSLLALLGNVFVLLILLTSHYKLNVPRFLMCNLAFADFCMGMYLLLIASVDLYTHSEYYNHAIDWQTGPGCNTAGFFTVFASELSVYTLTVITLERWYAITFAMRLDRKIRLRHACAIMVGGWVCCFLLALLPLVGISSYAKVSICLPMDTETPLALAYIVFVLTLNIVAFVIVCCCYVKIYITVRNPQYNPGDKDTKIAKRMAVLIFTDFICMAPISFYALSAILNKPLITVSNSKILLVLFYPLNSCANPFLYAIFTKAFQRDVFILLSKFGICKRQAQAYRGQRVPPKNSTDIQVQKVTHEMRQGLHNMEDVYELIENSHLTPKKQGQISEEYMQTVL

| SMILES | Potency [1] | Potency [2] | Potency [3] | outcome [4] | Potency [5] | Potency [6] | Potency [7] | Potency [8] | Potency [9] | Potency [10] | Potency [11] | Potency [12] | Potency [13] | Potency [14] | Potency [15] | Potency [16] | outcome [17] | Potency [18] | Potency [19] | Potency [20] |
| --- | --- | --- | --- | --- | --- | --- | --- | --- | --- | --- | --- | --- | --- | --- | --- | --- | --- | --- | --- | --- |
| Cc1ccccc1Cl | inactive | inactive | inactive | inactive | inactive | inactive | inactive | inactive | inactive | inactive | inactive | inactive | inactive | inactive | – | – | – | – | – | – |
| CCCOCC(C)O (centres undefined) | inactive | inactive | inactive | inactive | inactive | – | inactive | inactive | inactive | inactive | inactive | inactive | inactive | inactive | inactive | inactive | inactive | – | – | – |
| CCCCC(CC)COC(=O)c1ccc(C(=O)OCC(CC)CCCC)cc1 (centres undefined) | inactive | inactive | inactive | inactive | inactive | – | – | – | inactive | inactive | inactive | inactive | inactive | inactive | inactive | inactive | inactive | – | – | – |
| CN1CCCC1=O | inactive | inactive | inactive | – | inactive | inactive | – | – | inactive | inactive | inactive | inactive | inactive | inactive | inactive | inactive | inactive | inactive | inactive | inactive |
| CC(=O)C(C)C | inactive | inactive | inactive | – | inactive | inactive | – | – | inactive | inactive | inactive | inactive | inactive | inactive | inactive | inactive | inactive | inactive | inactive | – |
| CCOC(=O)c1ccc(O)cc1 | inactive | inactive | inactive | – | inactive | inactive | inactive | inactive | inactive | inactive | inactive | inactive | inactive | inactive | inactive | inactive | inactive | – | inactive | inactive |
| CC(O)CNCC(C)O (centres undefined) | inactive | inactive | inactive | – | inactive | inactive | inactive | inactive | inactive | inactive | inactive | inactive | inactive | inactive | inactive | inactive | – | – | – | – |
| CCCCCCCCC(=O)O | inactive | inactive | inactive | – | inactive | inactive | inactive | inactive | inactive | inactive | inactive | inactive | inactive | inactive | inactive | – | inactive | inactive | inactive | – |
| Cc1nnc(NS(=O)(=O)c2ccc(N)cc2)s1 | inactive | inactive | inactive | inactive | inactive | inactive | inactive | inactive | inactive | inactive | inactive | inactive | inactive | inactive | inactive | inactive | – | – | – | – |
| Nc1cccc(N)n1 | inactive | inactive | inactive | – | inactive | inactive | inactive | inactive | inactive | inactive | inactive | inactive | inactive | inactive | inactive | inactive | – | – | – | – |
| CCN(CC)CCNC(=O)c1ccc(N)cc1 | inactive | inactive | inactive | – | inactive | – | inactive | inactive | inactive | inactive | inactive | – | inactive | inactive | inactive | inactive | – | inactive | inactive | – |
| CC(CN1c2ccccc2Sc2ccccc21)N(C)C (centres undefined) | 12.3 µM (active) and 27.3 µM (active) and 13.3 µM (active) | inactive | 49.1 µM (active) and 24.3 µM (active) and 23.7 µM (active) | – | 24.6 µM (active) and 21.7 µM (active) and 16.8 µM (active) | – | inactive | inactive | inactive | – | 69.3 µM (active) and 30.6 µM (active) and inactive | inactive | inactive | inactive | inactive | 61.8 µM (active) and 30.6 µM (active) | inactive | inactive | 43.3 µM (active) and 29.8 µM (active) | – |
| CC(=O)OC[C@H]1O[C@@](COC(C)=O)(O[C@H]2O[C@H](COC(C)=O)[C@@H](OC(C)=O)[C@H](OC(C)=O)[C@H]2OC(C)=O)[C@@H](OC(C)=O)[C@@H]1OC(C)=O | inactive | inactive | inactive | – | inactive | – | inactive | inactive | inactive | inactive | inactive | inactive | inactive | inactive | inactive | inactive | inactive | inactive | inactive | inactive |
| OCCOCCOCCOCCOCCO | inactive | inactive | inactive | – | inactive | – | inactive | inactive | inactive | inactive | inactive | inactive | inactive | inactive | inactive | inactive | inactive | inactive | inactive | inactive |
| NC1CCCCC1N (centres undefined) | inactive | inactive | inactive | – | inactive | – | inactive | inactive | inactive | inactive | inactive | inactive | inactive | inactive | inactive | inactive | – | inactive | inactive | – |
| CCCCCNCCCCC | inactive | inactive | inactive | – | inactive | – | inactive | inactive | inactive | inactive | inactive | inactive | inactive | inactive | inactive | inactive | inactive | inactive | inactive | – |
| Nc1nc(N)c2nc(-c3ccccc3)c(N)nc2n1 | 24.6 µM (active) and 30.6 µM (active) | inactive | 69.4 µM (active) and inactive | inactive | inactive | inactive | inactive | inactive | inactive | inactive | inactive | inactive | inactive | 22.1 µM (active) and 19 µM (active) | – | – | inactive | – | – | inactive |
